Values joined by “and” are separate entries in the source; they are usually repeats but may differ in a detail not shown here. Identical values can stand only once. The campaign covered roughly 5,500 compounds. About 2,000 (36%) were called active. Another 18% or so got no clear call; they are omitted. Cut-off read from the data, not from the text of the source: active = normalized growth mostly below about 0.91 (no sharp cut-off); inconclusive = no clear call, values can overlap the other calls; inactive = mostly above about 0.92. Some of the results follow.
Assay: chemical genetic growth profiling, strain panel (AID 1159580);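 note: tested at 20 µM; growth read once vehicle control cultures reached saturation at 30 °C; 1 = growth at the plate median or of vehicle wells; lower values mean less growth of the strain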
Conditions: S. cerevisiae deletion strains, growth OD

Measured: normalized growth

C[C@]12CCC(=O)C=C1CCC1C2[C@@H](O)C[C@@]2(C)C1CC[C@]2(O)C(=O)CO (stereo partly drawn)
inactive: locus YAL013W, strain DEP1, active compounds read low 1.02 | locus YAL021C, strain ccr4, active compounds read low 0.984 | locus YAL026C, strain drs2, active compounds read low 0.994 | locus YAL030W, strain snc1, active compounds read low 1.01 | locus YBL061C, strain skt5, active compounds read low 0.987 | locus YBR009C, strain hhf1, active compounds read low 1 | locus YBR021W, strain FUR4, active compounds read low 1.01 | locus YBR023C, strain chs3, active compounds read low 0.979 | locus YBR171W, strain sec66, active compounds read low 0.975 | locus YBR229C, strain ROT2, active compounds read low 1.02 | locus YBR231C, strain swc5, active compounds read low 1 | locus YBR279W, strain paf1, active compounds read low 0.98 | locus YCL011C, strain gbp2, active compounds read low 0.979 | locus YCL016C, strain dcc1, active compounds read low 0.971 | locus YCL029C, strain bik1, active compounds read low 0.995 | locus YCL069W, strain vba3, active compounds read low 1 | locus YCR088W, strain abp1, active compounds read low 0.993 | locus YDL005C, strain med2, active compounds read low 0.99 | locus YDL035C, strain GPR1, active compounds read low 1.02 | locus YDL040C, strain nat1, active compounds read low 1.01 | locus YDL074C, strain BRE1, active compounds read low 1.02 | locus YDL101C, strain DUN1, active compounds read low 1.02 | locus YDL185W, strain tfp1, active compounds read low 1 | locus YDL192W, strain arf1, active compounds read low 0.99 | locus YDR001C, strain nth1, active compounds read low 1 | locus YDR069C, strain doa4, active compounds read low 0.993 | locus YDR101C, strain arx1, active compounds read low 0.974 | locus YDR137W, strain rgp1, active compounds read low 1.01 | locus YDR159W, strain sac3, active compounds read low 0.948 | locus YDR162C, strain NBP2, active compounds read low 1.02 | locus YDR195W, strain ref2 0.974 | locus YDR297W, strain sur2, active compounds read low 1 | locus YDR318W, strain mcm21, active compounds read low 1 | locus YDR334W, strain swr1, active compounds read low 0.981 | locus YDR335W, strain msn5, active compounds read low 0.987 | locus YDR388W, active compounds read low 0.991 | locus YDR392W, strain spt3, active compounds read low 0.899 | locus YDR502C, strain sam2, active compounds read low 1.01 | locus YEL003W, strain gim4, active compounds read low 1.01 | locus YEL037C, strain rad23, active compounds read low 1 | locus YEL061C, strain CIN8 (second series), active compounds read low 0.991 | locus YEL061C, strain CIN8, active compounds read low 1.01 | locus YER015W, strain faa2, active compounds read low 0.996 | locus YER016W, strain bim1, active compounds read low 0.99 | locus YER110C, active compounds read low 0.989 | locus YER111C, strain swi4, active compounds read low 0.981 | locus YER155C, strain BEM2 (second series), active compounds read low 1.01 | locus YER155C, strain BEM2, active compounds read low 1.01 | locus YER167W, strain BCK2, active compounds read low 1.01 | locus YFR010W, strain ubp6, active compounds read low 1.01 | locus YGL078C, strain dbp3, active compounds read low 0.984 | locus YGL086W, strain mad1, active compounds read low 0.988 | locus YGL167C, strain pmr1, active compounds read low 0.987 | locus YGL173C, strain kem1, active compounds read low 0.975 | locus YGL227W, strain vid30, active compounds read low 0.981 | locus YGL240W, strain doc1, active compounds read low 0.971 | locus YGL248W, strain PDE1, active compounds read low 1.02 | locus YGL253W, strain hxk2, active compounds read low 0.99 | locus YGR078C, strain PAC10, active compounds read low 1.03 | locus YGR135W, strain pre9, active compounds read low 1.01 | locus YGR229C, strain SMI1, active compounds read low 1.02 | locus YGR252W, strain gcn5, active compounds read low 1.02 | locus YHR013C, strain ard1, active compounds read low 0.969 | locus YHR027C, strain rpn1, active compounds read low 1.01 | locus YHR030C, strain SLT2, active compounds read low 1.01 and 0.975 | locus YHR079C, strain IRE1 (second series), active compounds read low 0.997 | locus YHR079C, strain IRE1, active compounds read low 0.99 | locus YHR094C, strain hxt1, active compounds read low 0.988 | locus YHR129C, strain ARP1, active compounds read low 1.02 | locus YHR142W, strain chs7, active compounds read low 0.999 | locus YHR200W, strain rpn10, active compounds read low 1.01 | locus YIL066C, strain RNR3, active compounds read low 1.02 | locus YIL073C, strain SPO22, active compounds read low 1.02 | locus YIL125W, strain kgd1, active compounds read low 0.997 | locus YIR030C, strain dcg1, active compounds read low 0.994 | locus YJL092W, strain hpr5, active compounds read low 0.995 | locus YJL095W, strain BCK1 (second series), active compounds read low 1 | locus YJL095W, strain BCK1, active compounds read low 1.04 and 0.981 | locus YJL115W, strain asf1, active compounds read low 0.992 | locus YJL129C, strain trk1, active compounds read low 0.97 | locus YJL134W, strain LCB3, active compounds read low 1.01 | locus YJL154C, strain vps35, active compounds read low 0.991 | locus YJL164C, strain tpk1, active compounds read low 1 | locus YJL166W, strain qcr8, active compounds read low 1.02 | locus YJL168C, strain set2, active compounds read low 0.999 | locus YJL187C, strain SWE1 (second series), active compounds read low 1.02 | locus YJR043C, strain POL32, active compounds read low 1.03 | locus YJR066W, strain TOR1, active compounds read low 0.922

Source: PubChem BioAssay AID1159580 (chemical genetic matrix, 2015)
